FAS-TE inh – FAS thioesterase (human) inhibition. P49327. recombinant FAS-TE, OMFH fluorogenic substrate, fluorescence endpoint. inhibition, % at 15 µM. actives 0.67% (n = 360,000). AID 602261;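 active means compounds whose normalised, plate-corrected inhibition of enzyme fluorescence in the single-dose primary screen is 50% or more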
KLK7 zymogen act – activators of human kallikrein-7 zymogen | purified proKLK7, EDANS-DABCYL substrate fluorescence; 100% is mature enzyme control, 0% vehicle | P49862 | AID 652039 | activation, % at 7 µM | actives 0.9% (n = 370,000);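 active means activation above the mean of all tested compounds plus 3 SD, computed per campaign excluding outliers beyond control limits, cut at about 13% in these data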
GRIN3A LBD mod – modulates the human NR3A ligand-binding domain; Tm shift relative to glycine control, % at 25 µM; NR3A LBD differential scanning fluorimetry, Tm shift; 0% = protein alone, 100% = glycine-bound protein; actives 2.5% (n = 340,000);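 active means melting temperature shift of at least 10% of the positive control shift, at one fixed dose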
ADAM17 inh – inhibits human ADAM17; P78536; recombinant ADAM17, EDANS/DABCYL FRET peptide cleavage; inhibition, % at 6.95 µM; actives 0.83% (n = 370,000); AID 720648;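 active means inhibition above the mean of compounds lying between control limits plus 3 SD, set per campaign, cut at about 8.5% in these data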
ADAM10 inh – ADAM10 inhibition, QFRET primary screen; recombinant ADAM10, EDANS/DABCYL FRET peptide cleavage, 3 h; inhibition, % at 7 µM; actives 0.62% (n = 370,000); AID 720582;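 active means inhibition above a per-campaign cutoff equal to the mean of compounds falling between control-based bounds plus 3 SD, cut at about 20% in these data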
Target sequence (O14672 214-748 limits assumed): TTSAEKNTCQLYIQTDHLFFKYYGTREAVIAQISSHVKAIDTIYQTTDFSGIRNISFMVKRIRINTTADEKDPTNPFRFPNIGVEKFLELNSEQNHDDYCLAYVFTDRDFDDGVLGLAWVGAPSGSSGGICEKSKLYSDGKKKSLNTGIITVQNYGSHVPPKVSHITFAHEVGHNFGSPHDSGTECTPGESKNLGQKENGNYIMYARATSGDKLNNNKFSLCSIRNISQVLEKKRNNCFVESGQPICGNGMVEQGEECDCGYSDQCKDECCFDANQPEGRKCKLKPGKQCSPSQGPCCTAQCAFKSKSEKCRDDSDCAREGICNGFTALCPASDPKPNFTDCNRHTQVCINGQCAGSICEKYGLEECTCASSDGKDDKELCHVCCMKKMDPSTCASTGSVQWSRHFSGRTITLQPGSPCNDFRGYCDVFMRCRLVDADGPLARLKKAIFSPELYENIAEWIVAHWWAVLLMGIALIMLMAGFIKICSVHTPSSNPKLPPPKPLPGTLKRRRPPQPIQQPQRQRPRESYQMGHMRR
ADAM10 confirm – human ADAM10 inhibition, confirmation; shares compounds with ADAM10 inh; ADAM10 QFRET peptide cleavage, EDANS fluorescence; inhibition, % at 6.95 µM; actives 1% (n = 2,100);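 active means inhibition above about 20% chosen separately for each screening run, limit read from the data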
ADAM17 counter – ADAM17 inhibition, counter-screen for ADAM10 exosite hits; AID 743214; shares compounds with ADAM10 inh; inhibition, % at 6.95 µM; ADAM17 QFRET peptide cleavage, EDANS fluorescence; actives 0.5% (n = 2,100);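 active means mean triplicate inhibition above the solvent-only control wells' mean plus 3 SD, cut at about 12% in these data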
Each line names hits and unclear results; the compound was inactive in the other large screens (follow-up assays come after a bar, where shown). Rows were chosen to be rich in hits. Some 4.6% of all compounds tested hit in one or more screens of this group.

COc1ccc(Cl)cc1NS(=O)(=O)c1ccc(S(=O)(=O)N2CCCC2)cc1	ADAM10 inh 20 | ADAM10 confirm inactive | ADAM17 counter inactive
COc1ccc(-c2nc(-c3ccccc3)c(-c3cc([N+](=O)[O-])ccc3C)[nH]2)cc1O	ADAM10 inh 31 | ADAM10 confirm inactive | ADAM17 counter inactive
COCCCN1C(=O)[C@H](CC(=O)NCc2ccc(OC)c(OC)c2)[C@]2(C(=O)OC)CCCCC=C12	none (no result: FAS-TE inh, GRIN3A LBD mod)
O=C(CSc1nc2ccccc2[nH]1)Nc1ccc2c(c1)CCC2	ADAM10 inh 20 | ADAM10 confirm inactive | ADAM17 counter inactive
Cc1ccc(S(=O)(=O)N(C)C)cc1NC(=O)C1CCC1	none
Cc1ccc(S(=O)(=O)Nc2cccc(C(=O)N3CCN(c4ccccc4O)CC3)c2)cc1F	ADAM10 inh 20 | ADAM10 confirm inactive | ADAM17 counter inactive
Cc1ccc(NS(=O)(=O)c2cc(C(=O)NCCSC3CCCCC3)ccc2C)cc1	ADAM10 inh 21 | ADAM10 confirm inactive | ADAM17 counter inactive
O=C(CSCc1ccc(F)cc1)Nc1ccc(N2CCOCC2)cc1N1CCOCC1	none
O=C(c1ccccc1O)N1N=C(C(F)(F)F)CC1(O)c1ccc([N+](=O)[O-])cc1 (stereo not given)	ADAM10 inh 27 | ADAM10 confirm inactive | ADAM17 counter inactive
O=C(Nc1ccccc1)c1cc(S(=O)(=O)N2CCOCC2)cs1	none
Cc1csc(NC(=O)c2cccc(Cn3nc(C)c(Br)c3C)c2)n1	ADAM10 inh 20 | ADAM10 confirm inactive | ADAM17 counter inactive
CCSc1nnc(-c2ccco2)n1C	none (no result: FAS-TE inh, GRIN3A LBD mod)
Oc1ccc(Nc2nc(-c3cccnc3)cs2)cc1	none (no result: KLK7 zymogen act, ADAM17 inh, ADAM10 inh)
CN(C)Cc1c(C(=O)N/N=C/c2ccc(OCc3ccc(F)cc3)cc2)nnn1-c1nonc1N	none
CCCCCn1c(C)c(CC(=O)Nc2ccc(Oc3cccnc3)c(C)c2)c2ccccc21	none (no result: FAS-TE inh, GRIN3A LBD mod)
O=[N+]([O-])c1ccc(Nc2ccccc2O)c2nonc12	ADAM10 inh 20 | ADAM10 confirm inactive | ADAM17 counter inactive
CCc1cc(C(=O)Cc2ccc(F)cc2)c(O)cc1O	ADAM10 inh 23 | ADAM10 confirm inactive | ADAM17 counter inactive
C#CCN(C[C@@H]1[C@@H](OC(=O)NCc2ccc(OC)c(OC)c2)[C@@H](OC(=O)NCc2ccc(OC)c(OC)c2)Cn2c(=O)n(CCCCCC)c(=O)n21)S(=O)(=O)c1ccc(C)cc1	ADAM10 inh 21 (no result: GRIN3A LBD mod) | ADAM10 confirm inactive | ADAM17 counter inactive
CCOC(=O)c1c(NC(=O)CSc2nnnn2C)sc(C)c1-c1ccc(C)cc1	ADAM10 inh 26 | ADAM10 confirm inactive | ADAM17 counter inactive
O=C(Nc1ccc(S(=O)(=O)N2CCCC2)cc1)c1ccccc1	none
CC1CCCN(CCCNC(=O)c2cc3c(Cl)nc4ccccc4c3s2)C1 (stereo not given)	none
O=C(Nc1ccc(S(=O)(=O)Nc2nccs2)cc1)c1cc(-c2ccccc2)nc2ccccc12	GRIN3A LBD mod 11, ADAM10 inh 27 | ADAM10 confirm inactive | ADAM17 counter inactive
Fc1ccccc1NC(=S)NNc1ncc(C(F)(F)F)cc1Cl	ADAM10 inh 21 | ADAM10 confirm inactive | ADAM17 counter inactive
COc1ccc(CNC(=O)C2(c3ccc(Cl)cc3)CC2)cc1	ADAM10 inh 21 | ADAM10 confirm inactive | ADAM17 counter inactive
COc1cc2[nH]c(=S)nc(NCc3cccc(Cl)c3)c2cc1OC	none
COc1cc(C(=O)N/C(=C\c2cn(S(=O)(=O)N(C)C)c3ccccc23)C(=O)NCCCO)cc(OC)c1OC	none
CC(C)(C)c1ccc(OCCCC(=O)Nc2cccc(S(=O)(=O)N3CCOCC3)c2)cc1	none
Cc1occc1C(=O)N/N=C/c1ccc(OCc2ccccc2)cc1	GRIN3A LBD mod 35, ADAM10 inh 21 | ADAM10 confirm inactive | ADAM17 counter inactive
O=S1(=O)c2ccc(N3CCCC3)cc2Oc2ccccc2CN1Cc1cn(Cc2cccc(F)c2)nn1	none (no result: FAS-TE inh, GRIN3A LBD mod)
Cc1ccc(Oc2ccc(-c3nc(N)nc(N)n3)cc2)cc1C	GRIN3A LBD mod 14, ADAM10 inh 20 | ADAM10 confirm inactive | ADAM17 counter inactive
ON=C1c2ccccc2-c2ccc(Br)cc21	ADAM10 inh 26 | ADAM10 confirm inactive | ADAM17 counter inactive
C=CCN1C(=O)[C@@H](CC(=O)NCCCCc2ccccc2)[C@]2(C(=O)OC)CCCCC=C12	none (no result: FAS-TE inh, GRIN3A LBD mod)
O=S1(=O)c2ccc(N3CCCC3)cc2Oc2ccccc2CN1Cc1cn(Cc2cccc(C(F)(F)F)c2)nn1	none (no result: FAS-TE inh, GRIN3A LBD mod)
CN(c1ccccc1)S(=O)(=O)c1ccc(Cl)c(C(=O)Nc2nc3ccccc3[nH]2)c1	none
CCSc1nc2c(c(=O)[nH]c(=O)n2C)n1C/C=C(/C)Cl	ADAM10 inh 20 | ADAM10 confirm inactive | ADAM17 counter inactive
COC(=O)c1cc(-c2cc(F)cc(OC)c2)c(=O)n2c1CCC2	none (no result: FAS-TE inh, GRIN3A LBD mod)
CCN(CC)S(=O)(=O)c1cccc(NC(=O)C2SC(=Nc3ccc(C)cc3C)C(C(=O)NC(C)COC)=C2N)c1 (stereo not given)	ADAM10 inh 20 | ADAM10 confirm inactive | ADAM17 counter inactive
CC(C)CC1C(=O)N(Cc2cn(CC3CCCCC3)nn2)CCS(=O)(=O)N1Cc1ccc(-c2cccc(CO)c2)cc1 (stereo not given)	ADAM10 inh 25 (no result: GRIN3A LBD mod) | ADAM10 confirm inactive | ADAM17 counter inactive
Cc1nc(N2CCN(C(=O)C3CCCCC3)CC2)c2c3c(sc2n1)CCCC3	none (no result: FAS-TE inh, KLK7 zymogen act, GRIN3A LBD mod)
O=C(Nc1ccc(S(=O)(=O)Nc2nccs2)cc1)/C(=C/c1ccccc1Cl)NC(=O)c1ccccc1	ADAM10 inh 32 | ADAM10 confirm inactive | ADAM17 counter inactive
O=C(NCCc1nc2ccccc2[nH]1)/C(=C/c1ccc2c(c1)OCO2)NC(=O)c1ccc(Cl)cc1Cl	ADAM10 inh 22 | ADAM10 confirm 32 | ADAM17 counter inactive
O=[N+]([O-])c1cccc2[nH]c(CNc3nc(N4CCOCC4)nc4c3ncn4-c3ccsc3)nc12	none (no result: FAS-TE inh, KLK7 zymogen act, GRIN3A LBD mod)
O=C1CSC(c2cccc(F)c2)N1c1c(F)cccc1F (stereo not given)	ADAM10 inh 23 | ADAM10 confirm inactive | ADAM17 counter inactive
O=C(Nc1cccc2ccccc12)c1ccccc1NS(=O)(=O)c1cccc2cccnc12	none
